Bioassay records from PubChem.
Cruzain inh Det – inhibitors of Trypanosoma cruzi cruzain with detergent; P25779; purified cruzain, Z-FR-AMC fluorescence, 0.01% Triton; Potency, µM, without a hit: max response, negative = inhibition, actives largely listed as inhibitors; hit rate 0.43% among 200,000; AID 1478;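 further: plate controls were neutral wells for no effect and buffer without enzyme for full effect; nearly all actives have a fitted effect of over 40% in size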
Target sequence (P25779 123-467 limits assumed): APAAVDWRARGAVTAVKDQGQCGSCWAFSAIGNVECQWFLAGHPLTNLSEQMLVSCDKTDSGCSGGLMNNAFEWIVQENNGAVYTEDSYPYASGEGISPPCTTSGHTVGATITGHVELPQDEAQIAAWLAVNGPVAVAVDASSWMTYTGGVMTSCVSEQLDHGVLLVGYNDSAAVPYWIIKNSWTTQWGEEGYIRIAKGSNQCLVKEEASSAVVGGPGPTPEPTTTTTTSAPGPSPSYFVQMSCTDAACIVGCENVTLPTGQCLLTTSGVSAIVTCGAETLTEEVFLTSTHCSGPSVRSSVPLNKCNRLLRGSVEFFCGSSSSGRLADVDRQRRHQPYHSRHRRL
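In this qHTS format, compounds are incubated with 1.5 nM cruzain for 15 min at room temperature before 2 uM Z-FR-AMC is added. Release of AMC is followed at 360/450 nm, and progress is taken as the 60 s fluorescence difference.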
Cruzain inh noDet – inhibitors of Trypanosoma cruzi cruzain without detergent | Potency, µM, without a hit: max response, negative = inhibition, usual class: inhibitors | purified cruzain, Z-FR-AMC fluorescence, no detergent | hit rate 2.3% among 200,000 | P25779;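 further: plate controls were enzyme without inhibitor for no effect and buffer without enzyme for full effect; nearly all actives have a fitted effect of over 40% in size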
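Purified cruzain at 1.5 nM, pre-incubated 15 min with compound at room temperature in 100 mM sodium acetate pH 5.5, 5 mM DTT, 0.00005% Triton X-100. Reaction started with 2 uM Z-FR-AMC; AMC fluorescence increase over 60 s gives rate.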
* = called active by the depositor; u = inconclusive. In the library only some 2.6% were active in any assay of this set; here they are far more common. The call rests on the fitted dose curve; in most records, active means well fitted curve in the direction sought with a large enough effect; inconclusive means small, poorly fitted or top-dose-only effect, or another doubt; inactive means no such curve, though single readings can be large; an effect the other way counts as inactive or inconclusive. Potency means the concentration at half of the fitted maximal effect.

SMILES	Cruzain inh Det	Cruzain inh noDet
Cc1ccc2nc(-c3cccs3)c(Nc3c(C)cccc3C)n2c1	-10.2%	-7.5%
CSc1nc(N(C)CCO)c2sc3nc(-c4ccco4)c4c(c3c2n1)CCC4	8.91µM*	-24.8%
CC(/C=N/NC(=S)Nc1cccc(S(=O)(=O)N(C)C)c1)c1ccccc1 (stereo not drawn)	-3.3%	-28.0%
CCc1nnc2n1N(C(C)=O)C(c1ccc(C(C)(C)C)cc1)=C(C(C)=O)S2	-10.0%	u
Cc1ccc(-c2nn(-c3cc(Cl)ccc3[N+](=O)[O-])c(=O)c3ccccc23)cc1C	0.0%	12.6µM*
CC(NC(=O)Cc1ccc(NC(=O)N2CCSc3ncccc32)cc1)c1ccccc1 (stereo not drawn)	-11.0%	16.8%
Cc1nnc(NC(=O)C2c3ccccc3Oc3ccccc32)s1	-4.6%	8.2%
O=C(Nc1cccc(Cl)c1)c1c(O)c2c(n(Cc3ccco3)c1=O)CCCC2	-2.3%	7.94µM*
COc1cccc(CNC(=O)CCc2c(C)c3cc4c(C)coc4c(C)c3oc2=O)c1	-0.5%	2.7%
Cc1cc(C(=O)Nc2sc3c(c2C#N)CCC(C)C3)cs1 (stereo not drawn)	3.1%	u
COc1ccc2c(c1)CC(C(=O)Nc1c(C)cc(C)cc1C)CO2 (stereo not drawn)	-0.4%	-6.3%
Cc1cc(Cl)ccc1OCC(=O)Nn1c(C)ccc1C	-2.9%	2.51µM*
O=C(O)c1ccccc1C(=O)N1CCN(c2cccc(Cl)c2)CC1	-3.7%	-20.3%
COc1cccc(CNC(=O)Cn2c(=O)n3nc(-c4cccc(C)c4)nc3c3ccccc32)c1	-1.1%	-2.0%
Cc1ccc(N2C(=O)CSC23C(=O)N(CC(=O)Nc2ccc(C(C)C)cc2)c2ccccc23)cc1C (stereo not drawn)	-5.5%	u
Clc1ccc(N/N=C/c2cccnc2)cc1	-10.1%	9.8%
CCN(CC)c1nn2c(=O)c(C(=O)NCc3cccc(OC)c3OC)cnc2s1	-10.5%	-9.0%
CCOc1ccc(C(=O)NCCc2csc(-c3cccnc3)n2)cc1	-7.3%	-0.8%
O=C(NCCc1ccc(Cl)cc1)c1cc2c(s1)-c1ccccc1OC2	-22.0%	u
O=C(O)/C=C\c1ccc[c]([Sb])c1	-3.8%	14.0%
O=C(CSc1nnc2c(n1)[nH]c1ccccc12)OCc1ccccc1	-3.3%	25.1µM*
COc1ccc(N2CCN(C(=O)c3cc(S(=O)(=O)N4CCCCCC4)cn3C)CC2)cc1	-4.1%	u
Cc1cccc(/C=C\c2nc3ccccc3c(=O)[nH]2)c1	27.2%	u
COc1cccc(Cn2c(=O)c(-c3cccs3)nc3cnc(OC)nc32)c1	2.8%	11.7%
CCN(CC)S(=O)(=O)c1ccc(-c2nnc(SCc3nnc(-c4ccccc4)o3)o2)cc1	2.5%	25.1µM*
SMILES	Cruzain inh Det	Cruzain inh noDet
Cc1nn(-c2ccccc2)c(N2CCCC2)c1/C=N/O	-1.5%	4.2%
COc1ccc(-c2nc3nc(C)cc(N4CCN(c5cccc(C(F)(F)F)c5)CC4)n3n2)cc1	-1.3%	-5.3%
O=c1c2ccccc2c(-c2ccccc2)nn1-c1cc(Cl)ccc1[N+](=O)[O-]	-0.9%	u
CCOC(=O)CNC(=O)c1ccc2c(c1)OCCO2	8.3%	-4.4%
COc1cc(OC)cc(C(=O)Oc2ccc(/C=N/Nc3nc4ccccc4s3)cc2OC)c1	-6.6%	12.6µM*
COn1c2c(c3c4nonc4ccc31)CCCC2	-9.2%	-3.2%
O=C(CN1C(=O)C2(SCC(=O)N2c2ccc(F)c(F)c2)c2ccccc21)Nc1cccc(Cl)c1 (stereo not drawn)	-5.9%	u
COc1ccc(CN(C)c2ccc(-c3nc(C)no3)cc2[N+](=O)[O-])cc1	-9.6%	-5.6%
Cc1ccc(-c2nnc(SCC(=O)c3ccc(Cl)cc3)n2-c2ccccc2)cc1	1.8%	-10.3%
FC(F)Sc1ccc(NC(=S)NC2CCC(NC(=S)Nc3ccc(SC(F)F)cc3)CC2)cc1 (stereo not drawn)	2.3%	15.8µM*
COc1ccc(/C=N/NC(=S)Nc2ccccc2)cc1COc1ccccc1F	-3.8%	12.6µM*
CN1C(C(=O)c2ccccc2)=C(NC(=O)c2ccccc2Br)c2ccccc2S1(=O)=O	-6.0%	-13.2%
COc1cc(OC)cc(C(=O)N/N=C/c2ccc(OC)c(COc3ccc4ccccc4c3)c2)c1	-1.1%	7.94µM*
Cc1ccccc1NC(=O)Cn1c(SCC(=O)Nc2ccc(F)cc2)nc2ccccc21	-1.8%	2.3%
CCCN1C(=O)c2[nH]nc(-c3ccccc3O)c2C1c1cccc(OCc2ccccc2)c1 (stereo not drawn)	-7.0%	u
COC(=O)c1ccc(Nc2ncnc3c2cnn3-c2ccccc2)cc1	0.7%	-3.1%
Cn1c(=O)c2c(nc(N3CCOCC3)n2Cc2ccc(Br)cc2)n(C)c1=O	-2.6%	6.2%
Cc1[nH]n(-c2ccccc2)c(=O)c1C(C[N+](=O)[O-])c1ccc(Cl)cc1 (stereo not drawn)	-8.6%	3.9%
O=C(Nc1ccc2nc(-c3ccco3)c(-c3ccco3)nc2c1)NC1CC1	8.91µM*	2.51µM*
COc1cccc(C(=O)Nc2cc3cc(OC)ccc3oc2=O)c1	0.5%	-1.0%
O=c1cc(CN2CCN(c3ccccc3)CC2)c2c(ccc3ccccc32)o1	3.2%	u
COc1ccc(C(O)C2=CCCC2=O)cc1 (stereo not drawn)	-0.3%	-15.5%
Cc1cc(C)cc(C(=O)NC(=S)Nc2ccc(-c3cc4ccccc4oc3=O)cc2)c1	-1.5%	10µM*
c1ccc2[nH]c(CSc3nc4ccccc4o3)nc2c1	-18.1%	12.6µM*
CCOC(=O)C1CCN(C(=O)Cn2ncc3c4ccccc4n(Cc4ccc(F)cc4)c3c2=O)CC1	-12.4%	u
SMILES	Cruzain inh Det	Cruzain inh noDet
COCCn1nnnc1CN(Cc1cc2cc(OC)c(OC)cc2[nH]c1=O)C1CCCC1	-15.3%	1.1%
COC(=O)c1ccc(/C=N/Nc2nc(-c3ccccc3)cs2)cc1	-6.3%	12.6µM*
Cc1ccc(CNC(=O)Cn2ccn(-c3cc(C)cc(C)c3)c(=O)c2=O)cc1	-7.4%	u
Clc1ccccc1-c1nc(Nc2ccccc2)nc2ccc(Br)cc12	-1.2%	25.1µM*
O=C(C1=NN(c2ccccc2)C2C(=O)N(c3ccc(Cl)cc3)C(=O)C12)c1ccccc1 (stereo not drawn)	-1.9%	10µM*
O=C(CSc1nc2c(c(=O)[nH]1)CN(Cc1ccc3c(c1)OCO3)CC2)Nc1ccc(F)c(F)c1	1.4%	2.3%
COc1ccc2c(c1)c(=O)c(S(=O)(=O)c1ccccc1)cn2CC(=O)Nc1ccc(C)c(Cl)c1	-4.7%	20µM*
COc1ccc2cc3cc(C(=O)NCCc4ccc(OC)c(OC)c4)oc3nc2c1	-16.3%	u
COc1ccc(Cn2c(SCc3ccc(C(=O)NCc4cccs4)cc3)nc3ccncc32)cc1	1.0%	-5.4%
CCOc1ccc(C(=O)COC(C)=O)cc1	2.0%	-6.7%
CCc1ccc(NC(=O)CN2CCCN(Cc3cccc(Cl)c3)S2(=O)=O)cc1	-6.2%	9.8%
O=C1NC(=S)N/C1=C/c1ccc(-c2c(Br)cc([N+](=O)[O-])cc2Br)o1	-11.6%	20µM*
Cn1c(=O)n(C)c2cc(/C=N/NC(=S)NCc3ccccc3)ccc21	11.2µM*	u
CC1CCC/C(=N\NC(=S)Nc2ccccc2)C1 (stereo not drawn)	14.1µM*	-7.1%
COc1cc2c(cc1NC(=O)c1ccc(C)c([N+](=O)[O-])c1)oc1ccccc12	3.3%	25.1µM*
CCOC(=O)c1c(NC(=O)Cn2cnc3scc(-c4ccc(C)cc4)c3c2=O)sc(C)c1C	-5.5%	3.98µM*
